This is a sample that favours compounds with a hit; in the whole collection about 3.9% have one here.
SUMO Mot1 rescue: blocks SUMOylation pathway, rescuing yeast Mot1-301 growth | 320,000 tested, 1% active | growth rescue, % at 18.8 µM | AID 2716 | S. cerevisiae Mot1-301 growth rescue, ATP luminescence, 38.5C; percent above DMSO median, 100 means doubled;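 active = every valid replicate shows activation above 250% relative to neutral control wells; inactive = the rest, any valid replicate at or below 250%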;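 also: OY570 slx delta 5 strain wells were the positive control but not used for scaling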
NSD2 HMT inh: NSD2 (human) methyltransferase inhibition. O96028. NSD2 peptide methylation, AlphaScreen, 120 min. inhibition, % at 12.5 µM. 310,000 tested, 0.54% active; in the data active = inhibition above about 50%
CDK5 p35 inh: blocks human CDK5/p35 kinase activity; Recombinant CDK5/p35, ADP-Glo luminescence, 60 min; inhibition, % at 10 µM; 330,000 tested, 0.01% active; AID 488839;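 active = highest replicate inhibition of at least 50% and at least 75% of replicates reaching 50%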;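 also: plate controls were DMSO neutral control for no effect and GW8510 at 10 µM for full effect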
N-glyco inh: N-linked glycosylation inhibition; reporter increase, % at 12.5 µM; 360,000 tested, 0.23% active; AID 588692; D54 ERlucT glycosylation luciferase reporter, 24 h; percent of 100 nM tunicamycin response;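 active = mean luciferase reporter signal, scaled so untreated is 0 and the glycosylation-blocking control 100, at or above a set limit in every replicate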;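 also: luciferase carries N-glycosylation sites so blocking glycosylation raises the light; 0% = median of neutral control wells and 100% = median of 100 nM tunicamycin wells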
ALR inh: inhibitors of human sulfhydryl oxidase ALR. P55789. purified ALR, DTT oxidation, H2O2 HRP-luminol luminescence. inhibition, % (no concentration beside the values). 290,000 tested, 3.8% active. AID 485317;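 active = mean replicate inhibition above about 79%, with every replicate also reaching it, limit read from the data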
Target sequence (P55789 whole entry, looked up): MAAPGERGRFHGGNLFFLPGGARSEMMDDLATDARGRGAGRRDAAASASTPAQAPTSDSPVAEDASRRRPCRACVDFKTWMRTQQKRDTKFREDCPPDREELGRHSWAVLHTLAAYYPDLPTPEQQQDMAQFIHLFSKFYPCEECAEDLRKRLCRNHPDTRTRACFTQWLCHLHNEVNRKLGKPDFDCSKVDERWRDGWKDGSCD
Casp6 inh: blocks human caspase-6 cleavage activity; P55212; purified caspase-6, Z-VEID-R110 cleavage fluorescence; inhibition, % at 12.5 µM; 350,000 tested, 0.53% active;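 active = mean inhibition across replicates at least about 35%, with every replicate also reaching that limit, limit read from the data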;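 also: 0% = median of neutral control wells and 100% = no fluorescence left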
Target sequence (P55212 24-179 limits assumed): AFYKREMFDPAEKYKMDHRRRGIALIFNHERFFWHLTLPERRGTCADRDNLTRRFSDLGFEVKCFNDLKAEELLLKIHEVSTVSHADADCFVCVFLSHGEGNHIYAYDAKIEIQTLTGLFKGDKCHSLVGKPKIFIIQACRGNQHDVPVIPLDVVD
Target sequence (P55212 194-293 limits assumed): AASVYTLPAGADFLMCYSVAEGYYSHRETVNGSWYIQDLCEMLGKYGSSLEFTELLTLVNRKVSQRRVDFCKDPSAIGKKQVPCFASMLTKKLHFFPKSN
* hit, by the source's call; i = inactive; x = no result given; ! = not active in a repeat.

SMILES	SUMO Mot1 rescue	NSD2 HMT inh	CDK5 p35 inh	N-glyco inh	ALR inh	Casp6 inh
C[C@H](CO)N1C[C@H](C)[C@H](CN(C)Cc2ccc(C(F)(F)F)cc2)OCCCC[C@H](C)Oc2ccc(NS(=O)(=O)c3ccc(F)cc3)cc2C1=O	x	x	x	x	x	-0.3
Cc1ccc(Nc2c(-c3ccc(N4CCOCC4)cc3)nc3ncccn23)cc1C	i	x	-0.2	0.7	94.0*	-0.1
CCN1C(=O)/C(=C2/SC(C)=C(C)N2CC)SC1=S	2.2	5.1	0.6	2.4	97.0*	x
Cc1ccc(-c2ccc([C@H]3[C@H](CO)N4C(=O)CN(C(=O)Nc5ccc(F)cc5)C[C@@H]34)cc2)cc1	x	x	x	x	x	-0.8
COc1cc(/C=C2\SC(=S)N(NS(=O)(=O)c3ccccc3)C2=O)cc(OC)c1OC	-4.6	9.3	-2.0	1.6	x	3.1
COC(=O)CSCc1nc2ccccc2[nH]c1=O	-11.5	x	0.2	1.3	99.3*	7.1
Cc1cc2c(Nc3ccc(O)cc3)ncnc2s1	-8.9	-1.1	4.2	-0.7	93.6*	-0.9
CC(C)(C)c1ccc(C2=CSC3=NCCN23)cc1	3.2	14.3	-1.0	-2.5	x	-1.8
C=CCNC(=S)NNC(=O)c1cc(O)ccc1O	-34.1	-0.8	0.0	0.5	98.5*	6.6
CN(C)c1ccc(NC(=O)CN2CCC(N3CCCCC3)CC2)cc1	-8.3	3.2	1.1	6.7	99.3*	x
COC(=O)c1cc(=O)n(-c2ccc(F)cc2)c(=Nc2ccc(F)cc2)s1	-16.3	x	-0.8	39.2*	6.7	-1.2
O=C(CCC(=O)Nc1ccc(F)cc1)N/N=C/c1ccc(O)cc1	62.5	-0.4	1.4	0.8	99.2*	-3.4
FC(F)(F)C1=CC(c2ccc(Cl)cc2)=NCCN1	424.4	1.3	-2.6	0.0	98.9*	x
CC(C)C#Cc1cnc2c(c1)C(=O)N([C@@H](C)CO)C[C@@H](C)[C@@H](CN(C)C(=O)Cc1ccccn1)O2	x	x	x	x	x	1.6
CCOC(=O)c1cn(CC)c2cc(N3CCSCC3)c(F)cc2c1=O	3.6	0.5	-3.5	1.4	98.8*	x
O=C(C[C@H]1CC[C@H](NC(=O)c2ccncc2)[C@H](CO)O1)NCC1CCCCC1	x	x	x	x	x	6.3
Cc1noc(C)c1S(=O)(=O)Nc1ccc2c(c1)CC(=O)N([C@H](C)CO)C[C@@H](C)[C@H](CN(C)Cc1ccc(C(=O)O)cc1)O2	x	x	x	x	x	-0.9
CCOc1ccc(CNC(=S)N/N=C\c2ccc([N+](=O)[O-])cc2)cc1	-4.4	1.1	-0.3	-0.7	98.6*	x
CCCCOc1ccc(-c2nc(SCC(N)=O)n[nH]2)cc1	-14.3	0.3	1.8	-0.4	0.9	x
COc1cccc(-c2ccc3c(c2)[C@H]2[C@H](CCN2C(=O)C2CC2)[C@@H](CO)N3)c1	x	x	x	x	x	1.0
CC(=O)c1ccc(OCC(=O)N(C)CC(=O)Nc2ccc(N3CCOCC3)cc2)cc1	-2.1	-1.1	-2.1	-1.7	18.4	1.5
COc1cc(/C=N/NS(=O)(=O)c2ccc3ccccc3c2)ccc1OCCN1CCOCC1	-33.1	2.7	-2.5	-1.9	98.7*	x
C/C(=N\Nc1ccc(F)cc1F)c1ccc(F)cc1	218.8	x	x	x	-1.6	x
Cc1ccc(NCC(=O)N/N=C/c2ccc(OC(=O)c3ccco3)cc2)cc1	11.7	x	-0.2	1.5	99.1*	-0.7
Cc1ccc(C(=O)O/N=C(\N)c2ccccn2)c(C)c1	359.7	3.6	50.5*	-23.9	1.3	1.4
SMILES	SUMO Mot1 rescue	NSD2 HMT inh	CDK5 p35 inh	N-glyco inh	ALR inh	Casp6 inh
Cc1cccc(C)c1N1CCN(c2n[nH]c(N)n2)CC1	-9.2	-1.0	-1.4	0.2	96.2*	-1.7
C[C@@H]1CN([C@@H](C)CO)C(=O)c2cc(NC(=O)c3ccncc3)ccc2O[C@@H](C)CCCCO[C@@H]1CN(C)S(=O)(=O)c1cccs1	x	x	x	x	x	-3.1
CCCC(=O)Nc1ccc2c(c1)OC[C@H](C)N(Cc1ccccc1F)C[C@H](C)[C@H](OC)CN(C)C2=O	x	x	x	x	x	1.3
COC(=O)N(C)C[C@H]1OCc2ccccc2-c2c(n(C)c3ccccc23)C(=O)N([C@@H](C)CO)C[C@H]1C	x	x	x	x	x	-0.4
CCc1c(C)sc(NC(=O)c2cc(C)on2)c1C#N	96.5	3.0	-0.1	3.3	84.9*	x
O=C(Cc1ccccc1)N/N=C/c1cccnc1	313.3*	-1.3	0.4	1.6	x	-1.9
COc1ccc(-c2csc(N=C(N)N)n2)cc1	17.1	1.6	-0.1	-0.6	97.8*	0.5
Cn1c(C(=O)N2CCCC(Nc3ccc(F)cc3)C2)cc2ccccc21 (stereo unspecified)	-4.1	5.6	-6.4	3.2	41.5	40.8*
Cc1ccc(NC(=O)Cc2nc(-c3c[nH]c(C(=O)N4CCCC4)c3)cs2)c(C)c1	0.2	2.3	-1.1	0.4	98.4*	3.7
Cc1ccccc1-c1ccc([C@@H]2[C@@H](CO)N3C(=O)CN(C(=O)Nc4ccc(F)cc4)C[C@@H]23)cc1	x	x	x	x	x	-1.8
Cc1cccc(NC(=O)CC2Nc3cccc4cccc(c34)NC2=O)c1 (stereo unspecified)	-8.5	2.2	-0.4	4.9	19.9	3.5
CN[C@H](CC(=O)O)C(=O)O	306.7*	x	1.2	0.1	0.1	-1.7
COCC(=O)Nc1ccc2c(c1)OC[C@H](C)N(Cc1ccccc1OC)C[C@H](C)[C@H](OC)CN(C)C2=O	x	x	x	x	x	-6.9
Cc1ccc(/C=C2/NC(=O)N(Cc3ccc(Br)cc3)C2=O)o1	150.4	-0.1	2.9	1.9	x	x
COc1ccc(CN(C)C[C@H]2Oc3c(NS(=O)(=O)c4ccc(F)cc4)cccc3C(=O)N([C@H](C)CO)C[C@H]2C)cc1	x	x	x	x	x	1.2
COc1ccc2nc(-c3cccc(N)c3)[nH]c2c1	-4.9	0.8	1.1	-7.4	x	x
COc1ccc(C(CC(=O)N2CCCC2)c2c(OC)cc(OC)c3ccc(=O)oc23)cc1 (stereo unspecified)	-1.0	x	1.2	3.3	-9.3	4.1
C/C(=N\NC(=O)CN1CCN(S(=O)(=O)c2ccc(C)cc2)CC1)c1ccc(O)cc1	137.9	x	1.0	0.6	99.1*	1.4
CC(=O)c1ccc(NC(=O)CSc2nc(=O)cc(N)n2-c2ccccc2)cc1	-3.4	1.1	0.7	1.8	98.6*	x
Cc1ccc(-c2[nH]c3ccccc3c2C(C[N+](=O)[O-])c2ccco2)cc1 (stereo unspecified)	121.0	3.7	0.4	-1.8	93.5*	x
C[C@@H]1CCCCO[C@H](CN(C)Cc2ccc3c(c2)OCO3)[C@@H](C)CN([C@H](C)CO)C(=O)c2cc(NC(=O)CCC(F)(F)F)ccc2O1	x	x	x	x	x	0.4
Cc1ccc2c(c1)c1c(n2CC(O)CNC2CCCC2)CCCC1 (stereo unspecified)	-28.6	30.7	-1.5	-1.3	89.2*	-0.7
COc1ccc(/C=N/NC(=O)c2[nH]c3ccc(C)cc3c2-c2ccccc2)c(C(=O)O)c1OC	339.7	0.4	-0.9	-0.6	98.7*	2.7
CC(C)OC(=O)C(=O)NNc1ccccc1	258.8	-1.5	0.0	3.2	100.5*	-1.2
CCCN1[C@@H]2c3ccc(-c4cccc(F)c4)c(=O)n3C[C@@H]2[C@@H](CO)[C@@H]1C(=O)N(C)C	x	x	x	x	x	-3.7

Screens deposited in PubChem BioAssay by Broad Institute.
